From PubChem BioAssay (NCI) come the findings set out here.

Molecules are shown by their SMILES. About 79,000 compounds went through this panel and 15% of them were active in at least one assay; those are over-represented in the sample as a whole. Active and inactive are the calls of the source. Cut-off read from the data, not from the text of the source: active = growth inhibition above about 70%; inactive = the rest.

The nature of this assay: NCI Yeast Anticancer Drug Screen. Data for the mlh1 rad18 strain (AID 175). The following applies: S. cerevisiae mlh1 rad18 strain growth inhibition; at 50.0 µM; active compounds read high. The method, boiled down: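 Vehicle-treated cultures served as the reference for growth inhibition in a yeast strain carrying DNA damage repair alterations exposed to each compound.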
`CCC(c1ccccc1)N1C(=O)c2ccccc2S1(=O)=O` (stereo not given): the growth inhibition is 32.5% (inactive).

With `Cc1ccc2cc3ccccc3c(-c3ccccc3)c2c1`, the growth inhibition is -5.65% (inactive).

Regarding `CC(=O)Oc1ccc(C)cc1C(C)(C)C`, the growth inhibition was 74.2% (active).

With `CCCCCCCCCCC[N+](C)(C)CCCCCC[N+](C)(C)CCCCCCCCCCC`, the growth inhibition was 90.2% (active).

As to `CCN(CC)CCCNc1nc(NCCCN(CC)CC)c2nc(-c3ccccc3)c(-c3ccccc3)nc2n1`, the growth inhibition was 98.5% (active).

Take `O=[N+]([O-])c1cnc(Sc2cncc[n+]2[O-])s1`: the growth inhibition is 99.5% (active).

As to `O=c1[nH]c(=O)c2cc([N+](=O)[O-])cc([N+](=O)[O-])c2[nH]1`, the growth inhibition was 75% (active).

Take `O=C(NC(=O)C(F)(F)F)Nc1ccc(Cl)cc1`: the growth inhibition is 0.8% (inactive).

Consider `O=[N+]([O-])c1ccc(S)c(Cl)c1`, for which the growth inhibition is 93.5% (active).

For `CS(=O)(=O)n1c(C(O)c2ccccc2)nc2ccccc21` (stereo not given), the growth inhibition is 14.2% (inactive).

Consider `O=C(NCc1ccccc1)C1C(=O)N(Cc2ccccc2)C(=O)/C1=N/O` (stereo not given), for which the growth inhibition is 12.8% (inactive).

Regarding `C[n+]1c(/C=C/c2ccccc2Cl)sc2ccccc21`, the growth inhibition is 98.7% (active).

As to `CC(=O)c1ccc(Cl)c(N=Cc2cc(Br)ccc2O)c1`, the growth inhibition is 61.5% (inactive).

As for `O=C(c1ccc(Cl)cc1)c1ccc([N+](=O)[O-])cc1`, the growth inhibition is 8.05% (inactive).

In the case of `Nc1ccc2c(c1)[nH]c(=O)c1cc(Cl)c(Cl)cc12`, the growth inhibition was 92.9% (active).

`COc1ccc(C2CC(c3c(O)ccc4ccccc34)=NN2)cc1OC` (stereo not given): the growth inhibition was 89.7% (active).

Take `CC[N+]1(C)CCC(O)(c2ccc(Cl)c(Cl)c2)C(C(=O)c2ccc(Cl)c(Cl)c2)C1` (stereo not given): the growth inhibition was 99.6% (active).

Consider `Nc1nc(Cl)cc(NCC2(CO)CC(CCCc3ccccc3)C2)n1` (stereo not given), for which the growth inhibition was -48.1% (inactive).

Consider `Nc1nc(-c2cc3cc(Cl)ccc3o2)cs1`, for which the growth inhibition is -4.25% (inactive).

For `O=C(N(c1ccc(Cl)cc1)c1ccc(Cl)cc1)C(Cl)(Cl)Cl`, the growth inhibition is 18.1% (inactive).

Take `NC(CSSCC(N)C(=O)Nc1ccc2ccccc2c1)C(=O)Nc1ccc2ccccc2c1` (stereo not given): the growth inhibition was 88% (active).

Turning to `O=C/C=C/c1cc([N+](=O)[O-])ccc1Cl`, the growth inhibition is 93.3% (active).

Regarding `COc1cc(C(c2cc3c(cc2OC(C)=O)OCO3)C(C(C)=O)C(C)=O)cc(OC)c1OC(C)=O` (stereo not given), the growth inhibition is -4.2% (inactive).

As for `CCCCc1ccc(Nc2nc(N)c3[nH]cnc3n2)cc1`, the growth inhibition is 91.6% (active).

On to `O=C(O)/C=C/C(=O)Nc1cccc2ccccc12`, for which the growth inhibition is 16.8% (inactive).

In the case of `Cc1cc(O)c(C(=O)/C=C/c2ccnc3ccccc23)c(=O)o1`, the growth inhibition was -23.2% (inactive).

Take `ONC1=Nc2ccccc2OCc2cc(Br)c(Br)cc2COc2ccccc2N=C1NO`: the growth inhibition was 87.9% (active).

Regarding `NNC(=O)c1ccc(N)cc1O`, the growth inhibition was 1.8% (inactive).

Turning to `O=C(N/C(=C\c1ccc2c(c1)OCO2)c1nc2ccccc2s1)c1ccccc1`, the growth inhibition was 97.5% (active).

In the case of `CC1=NN(C(=O)c2ccncc2)C(=O)C1N=Nc1ccc(C)c([N+](=O)[O-])c1` (stereo not given), the growth inhibition is 20.4% (inactive).

In the case of `COc1ccc2nc3cc(Cl)ccc3c(Nc3nccs3)c2c1`, the growth inhibition is 88.2% (active).

Take `S=C(S)NCCN1CCNCC1`: the growth inhibition is -10.3% (inactive).

Consider `ClCc1nc2ccccc2c2ccccc12`, for which the growth inhibition was 83.5% (active).

Consider `ClC1=C(Cl)C(Cl)(C(Cl)(Cl)Cl)C(Cl)=C1Cl`, for which the growth inhibition was 99.4% (active).

In the case of `FC(F)(F)COP1(OCC(F)(F)F)=NP(OCC(F)(F)F)(OCC(F)(F)F)=NP(c2ccccc2)(c2ccccc2)=N1`, the growth inhibition was 56.1% (inactive).

Consider `CC(C)c1c(P(=O)(c2ccccc2)c2ccccc2)n(C)c2ccccc12`, for which the growth inhibition was 79.6% (active).

Take `CN(CCC1CCCCC1)CCC1CCCCC1`: the growth inhibition was 93.6% (active).

With `Cc1nc(Cl)nc(N)c1[N+](=O)[O-]`, the growth inhibition is 45.1% (inactive).

As for `Nc1ccc2[nH]c3ccccc3c2c1`, the growth inhibition is 16.8% (inactive).

For `COc1ccc(NC(=O)CSC(N)=O)cc1`, the growth inhibition was 51.6% (inactive).
